# Results from PubChem BioAssay (EPA / NIEHS).
# Activity calls are given as the source filed them. The calls were made as follows: active = hit-call score of the fitted dose curve at least 0.9, where 1 is the maximum; inactive = score below 0.9.
# Legend:
# [1] = read-out: Thrombomodulin, THBD (gene 7056); assay: BSK_CASM3C_Thrombomodulin: BioMAP Diversity Plus: CASM3C Assay for Thrombomodulin Biomarker Activity (AID 2283051); conditions: primary human coronary artery smooth muscle cells; actives raise or lower the signal;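 also: thrombomodulin protein level measured by ELISA 24 h after dosing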
# [2] = read-out: Tissue Factor, F3 (gene 2152); assay: BSK_CASM3C_TissueFactor: BioMAP Diversity Plus: CASM3C Assay for Tissue Factor Biomarker Activity (AID 2283052); conditions: primary human coronary artery smooth muscle cells; actives raise or lower the signal;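 also: cell surface tissue factor protein level read by ELISA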
# [3] = read-out: Interferon-gamma inducible Protein 10 (IP10), CXCL10 (gene 3627); assay: BSK_hDFCGF_IP10: BioMAP Diversity Plus: hDFCGF Assay for Interferon-gamma inducible Protein 10 (IP10) Biomarker Activity (AID 2283053); conditions: primary human foreskin fibroblasts; actives raise or lower the signal
# In short: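 IP-10 levels, quantified by ELISA, are taken from human foreskin fibroblast cultures 24 h after chemical treatment, with DMSO serving as negative control and baseline for bidirectional analysis.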
# [4] = read-out: Urokinase-type plasminogen activator receptor (uPAR), PLAUR (gene 5329); assay: BSK_CASM3C_uPAR: BioMAP Diversity Plus: CASM3C Assay for Urokinase-type plasminogen activator receptor (uPAR) Biomarker Activity (AID 2283054); conditions: primary human coronary artery smooth muscle cells; actives raise or lower the signal;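 also: cell-surface uPAR protein level quantified by ELISA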
# [5] = read-out: Vascular cell adhesion molecule 1 (VCAM1), VCAM1 (gene 7412); assay: BSK_CASM3C_VCAM1: BioMAP Diversity Plus: CASM3C Assay for Vascular cell adhesion molecule 1 (VCAM1) Biomarker Activity (AID 2283055); conditions: primary human coronary artery smooth muscle cells; actives raise or lower the signal;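 also: VCAM-1 protein level quantified by ELISA on the cells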
# [6] = read-out: Collagen III, COL3A1 (gene 1281); assay: BSK_hDFCGF_CollagenIII: BioMAP Diversity Plus: hDFCGF Assay for Collagen III Biomarker Activity (AID 2283056); conditions: primary human foreskin fibroblasts; actives raise or lower the signal
# In short: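 Human foreskin primary fibroblasts were exposed to test chemicals for 24 h, after which collagen III was quantified by ELISA. Activity was fitted bidirectionally against DMSO as negative control and baseline.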
# [7] = read-out: Epidermal growth factor receptor (EGFR), EGFR (gene 1956); assay: BSK_hDFCGF_EGFR: BioMAP Diversity Plus: hDFCGF Assay for Epidermal growth factor receptor (EGFR) Biomarker Activity (AID 2283057); conditions: primary human foreskin fibroblasts; actives raise or lower the signal
# In short: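 Measured by ELISA: EGFR levels on primary human foreskin fibroblasts 24 h after chemical treatment, analysed relative to DMSO with bidirectional fitting.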
# [8] = read-out: Interleukin-8 (IL8), CXCL8 (gene 3576); assay: BSK_hDFCGF_IL8: BioMAP Diversity Plus: hDFCGF Assay for Interleukin-8 (IL8) Biomarker Activity (AID 2283058); conditions: primary human foreskin fibroblasts; actives raise or lower the signal
# In short: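 hDFCGF human dermal fibroblasts; 24 h chemical exposure; IL-8 by ELISA; bidirectional curve fit vs DMSO baseline; gain or loss of signal scored.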
# [9] = BSK_hDFCGF_Proliferation: Cell Proliferation Assessment in the BioMAP Diversity Plus: hDFCGF Assay (AID 2283059); conditions: primary human foreskin fibroblasts;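 also: curves fitted for both rise and fall of signal versus DMSO baseline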
# In short: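 Total protein read at 560 nm after 0.1% SRB staining of TCA-fixed human skin fibroblasts, […]. Activity is fitted in both directions relative to DMSO as baseline.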
# [10] = read-out: Macrophage colony-stimulating factor (MCSF), CSF1 (gene 1435); assay: BSK_hDFCGF_MCSF: BioMAP Diversity Plus: hDFCGF Assay for Macrophage colony-stimulating factor (MCSF) Biomarker Activity (AID 2283060); conditions: primary human foreskin fibroblasts; actives raise or lower the signal
# In short: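 Human foreskin primary fibroblasts were treated with test chemical for 24 h, and M-CSF was then measured by ELISA. Data were fitted bidirectionally against DMSO as the negative control and activity baseline.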
# [11] = BSK_hDFCGF_SRB: Viability Assessment in the BioMAP Diversity Plus: hDFCGF Assay (AID 2283061); conditions: primary human foreskin fibroblasts;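 also: cells exposed to compound for 24 h before the read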
# In short: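 Human foreskin primary fibroblasts were treated with compound and assessed 24 h after dosing. Total protein was measured by sulforhodamine B staining (0.1% SRB after 10% TCA fixation, 560 nm read) as a cytotoxicity marker, with bidirectional fitting against DMSO baseline.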
# [12] = read-out: TIMP metallopeptidase inhibitor 1 (TIMP1), TIMP1 (gene 7076); assay: BSK_hDFCGF_TIMP1: BioMAP Diversity Plus: hDFCGF Assay for TIMP metallopeptidase inhibitor 1 (TIMP1) Biomarker Activity (AID 2283062); conditions: primary human foreskin fibroblasts; actives raise or lower the signal
# In short: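 Primary human foreskin fibroblasts in the hDFCGF system were dosed with compound for 24 h, then TIMP-1 was measured by ELISA. Activity was fitted bidirectionally relative to DMSO control; parallel SRB staining assessed cytotoxicity.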
# [13] = read-out: Matrix Metallopeptidase 1 (MMP1), MMP1 (gene 4312); assay: BSK_hDFCGF_MMP1: BioMAP Diversity Plus: hDFCGF Assay for Matrix Metallopeptidase 1 (MMP1) Biomarker Activity (AID 2283064); conditions: primary human foreskin fibroblasts; actives raise or lower the signal
# In short: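 Primary human foreskin fibroblasts exposed to chemicals for 24 h; MMP1 measured by ELISA. Cytotoxicity tracked by SRB staining in parallel cultures; bidirectional fit relative to DMSO.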
# [14] = read-out: Vascular cell adhesion molecule 1 (VCAM1), VCAM1 (gene 7412); assay: BSK_hDFCGF_VCAM1: BioMAP Diversity Plus: hDFCGF Assay for Vascular cell adhesion molecule 1 (VCAM1) Biomarker Activity (AID 2283065); conditions: primary human foreskin fibroblasts; actives raise or lower the signal;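 as to AC50: VCAM-1 protein level quantified by ELISA after 24 h chemical exposure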
# In short: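 Primary human foreskin fibroblasts (hDFCGF system) were dosed with chemical and VCAM-1 was measured by ELISA 24 h later. Bidirectional curve fitting used DMSO as negative control and activity baseline.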
# [15] = read-out: Plasminogen activator inhibitor-1 (PAI1), SERPINE1 (gene 5054); assay: BSK_hDFCGF_PAI1: BioMAP Diversity Plus: hDFCGF Assay for Plasminogen activator inhibitor-1 (PAI1) Biomarker Activity (AID 2283066); conditions: primary human foreskin fibroblasts; actives raise or lower the signal
# In short: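 PAI-1 levels, determined by ELISA, served as the endpoint in human foreskin fibroblast cultures exposed to compound for 24 h, with DMSO as baseline.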
# [16] = read-out: Intercellular Adhesion Molecule 1 (ICAM1), ICAM1 (gene 3383); assay: BSK_KF3CT_ICAM1: BioMAP Diversity Plus: KF3CT Assay for Intercellular Adhesion Molecule 1 (ICAM1) Biomarker Activity (AID 2283067); conditions: primary human keratinocytes with fibroblasts; actives raise or lower the signal
# In short: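 Human keratinocyte plus foreskin fibroblast primary co-culture was exposed to chemical for 24 h. ICAM-1 was then quantified by ELISA, and the data were fit bidirectionally against DMSO as the negative control and baseline.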
# [17] = read-out: Interferon-gamma inducible Protein 10 (IP10), CXCL10 (gene 3627); assay: BSK_KF3CT_IP10: BioMAP Diversity Plus: KF3CT Assay for Interferon-gamma inducible Protein 10 (IP10) Biomarker Activity (AID 2283068); conditions: primary human keratinocytes with fibroblasts; actives raise or lower the signal
# In short: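 Human keratinocyte plus foreskin fibroblast primary co-culture exposed to test chemical for 24 h; IP-10 measured by ELISA. Concentration-response fitted bidirectionally against DMSO control as baseline.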
# [18] = BSK_KF3CT_SRB: Viability Assessment in the BioMAP Diversity Plus: KF3CT Assay (AID 2283069); conditions: primary human keratinocytes with fibroblasts;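 also: fitted for both signal gain and loss against DMSO baseline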
# In short: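 Human keratinocyte and foreskin fibroblast co-culture exposed to chemical for 24 h. Total protein measured in parallel cultures by 0.1% sulforhodamine B staining after 10% TCA fixation, read at 560 nm; bidirectional fit relative to DMSO.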
# [19] = read-out: Interleukin-1 alpha (IL1a), IL1A (gene 3552); assay: BSK_KF3CT_IL1a: BioMAP Diversity Plus: KF3CT Assay for Interleukin-1 alpha (IL1a) Biomarker Activity (AID 2283070); conditions: primary human keratinocytes with fibroblasts; actives raise or lower the signal
# In short: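 Primary human keratinocyte plus foreskin fibroblast co-culture, dosed and measured at 24 h in 96-well plates. IL-1a level quantified by ELISA; bidirectional fit relative to DMSO.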
structure (smiles),measurement,setting,value
Cc1cnc(C2=NC(C)(C(C)C)C(=O)N2)c(C(=O)O)c1 (stereo not given),outcome,[1],inactive
same,outcome,[2],inactive
same,outcome,[3],inactive
same,outcome,[4],inactive
same,outcome,[5],inactive
same,outcome,[6],inactive
same,outcome,[7],inactive
same,outcome,[8],inactive
same,outcome,[9],inactive
same,outcome,[10],inactive
same,outcome,[11],inactive
same,outcome,[12],inactive
same,outcome,[13],inactive
same,outcome,[14],inactive
same,outcome,[15],inactive
same,outcome,[16],inactive
same,outcome,[17],inactive
same,outcome,[18],inactive
same,outcome,[19],inactive
COC(=O)c1c(C(F)F)nc(C(F)(F)F)c(C2=NCCS2)c1CC(C)C,AC50,[1],18 µM (active)
same,outcome,[2],inactive
same,AC50,[3],6.09 µM (active)
same,outcome,[4],inactive
same,outcome,[5],inactive
same,outcome,[6],inactive
same,outcome,[7],inactive
same,outcome,[8],inactive
same,outcome,[9],inactive
same,outcome,[10],inactive
same,outcome,[11],inactive
same,outcome,[12],inactive
same,outcome,[13],inactive
same,outcome,[14],inactive
same,outcome,[15],inactive
same,outcome,[16],inactive
same,AC50,[17],21.8 µM (active)
same,outcome,[18],inactive
same,outcome,[19],inactive
CS(=O)(=O)c1ccc(C(=O)C2C(=O)CCCC2=O)c([N+](=O)[O-])c1,outcome,[1],inactive
same,outcome,[2],inactive
same,outcome,[3],inactive
same,outcome,[4],inactive
same,outcome,[5],inactive
same,outcome,[6],inactive
same,outcome,[7],inactive
same,outcome,[8],inactive
same,outcome,[9],inactive
same,outcome,[10],inactive
same,outcome,[11],inactive
same,outcome,[12],inactive
same,outcome,[13],inactive
same,outcome,[14],inactive
same,outcome,[15],inactive
same,outcome,[16],inactive
same,outcome,[17],inactive
same,outcome,[18],inactive
same,outcome,[19],inactive
Nc1cnn(-c2ccccc2)c(=O)c1Cl,outcome,[1],inactive
same,outcome,[2],inactive
same,outcome,[3],inactive
same,outcome,[4],inactive
same,outcome,[5],inactive
same,outcome,[6],inactive
same,outcome,[7],inactive
same,outcome,[8],inactive
same,outcome,[9],inactive
same,outcome,[10],inactive
same,outcome,[11],inactive
same,outcome,[12],inactive
same,outcome,[13],inactive
same,outcome,[14],inactive
same,outcome,[15],inactive
same,outcome,[16],inactive
same,outcome,[17],inactive
same,outcome,[18],inactive
same,outcome,[19],inactive
CCCCOCN(C(=O)CCl)c1c(CC)cccc1CC,AC50,[1],5.46 µM (active)
same,outcome,[2],inactive
same,AC50,[3],24.6 µM (active)
same,AC50,[4],29.3 µM (active)
same,AC50,[5],24.2 µM (active)
same,AC50,[6],12.2 µM (active)
same,AC50,[7],33.3 µM (active)
same,AC50,[8],31.4 µM (active)
same,AC50,[9],15.2 µM (active)
same,AC50,[10],16.5 µM (active)
same,AC50,[11],31.1 µM (active)
same,AC50,[12],13.7 µM (active)
same,AC50,[13],34.8 µM (active)
same,AC50,[14],16.9 µM (active)
same,AC50,[15],20 µM (active)
same,AC50,[16],35.2 µM (active)
same,AC50,[17],26.4 µM (active)
same,AC50,[18],35.6 µM (active)
same,AC50,[19],35.3 µM (active)
